Measured values reported in ChEMBL document CHEMBL2218924, “A broad activity screen in support of a chemogenomic map for kinase signalling research and drug discovery” (Biochem J, 2013).

target: Homeodomain-interacting protein kinase 1 (Homo sapiens) (UniProt Q86Z02); details: at 10 µM
Sequence (Q86Z02 whole entry, looked up): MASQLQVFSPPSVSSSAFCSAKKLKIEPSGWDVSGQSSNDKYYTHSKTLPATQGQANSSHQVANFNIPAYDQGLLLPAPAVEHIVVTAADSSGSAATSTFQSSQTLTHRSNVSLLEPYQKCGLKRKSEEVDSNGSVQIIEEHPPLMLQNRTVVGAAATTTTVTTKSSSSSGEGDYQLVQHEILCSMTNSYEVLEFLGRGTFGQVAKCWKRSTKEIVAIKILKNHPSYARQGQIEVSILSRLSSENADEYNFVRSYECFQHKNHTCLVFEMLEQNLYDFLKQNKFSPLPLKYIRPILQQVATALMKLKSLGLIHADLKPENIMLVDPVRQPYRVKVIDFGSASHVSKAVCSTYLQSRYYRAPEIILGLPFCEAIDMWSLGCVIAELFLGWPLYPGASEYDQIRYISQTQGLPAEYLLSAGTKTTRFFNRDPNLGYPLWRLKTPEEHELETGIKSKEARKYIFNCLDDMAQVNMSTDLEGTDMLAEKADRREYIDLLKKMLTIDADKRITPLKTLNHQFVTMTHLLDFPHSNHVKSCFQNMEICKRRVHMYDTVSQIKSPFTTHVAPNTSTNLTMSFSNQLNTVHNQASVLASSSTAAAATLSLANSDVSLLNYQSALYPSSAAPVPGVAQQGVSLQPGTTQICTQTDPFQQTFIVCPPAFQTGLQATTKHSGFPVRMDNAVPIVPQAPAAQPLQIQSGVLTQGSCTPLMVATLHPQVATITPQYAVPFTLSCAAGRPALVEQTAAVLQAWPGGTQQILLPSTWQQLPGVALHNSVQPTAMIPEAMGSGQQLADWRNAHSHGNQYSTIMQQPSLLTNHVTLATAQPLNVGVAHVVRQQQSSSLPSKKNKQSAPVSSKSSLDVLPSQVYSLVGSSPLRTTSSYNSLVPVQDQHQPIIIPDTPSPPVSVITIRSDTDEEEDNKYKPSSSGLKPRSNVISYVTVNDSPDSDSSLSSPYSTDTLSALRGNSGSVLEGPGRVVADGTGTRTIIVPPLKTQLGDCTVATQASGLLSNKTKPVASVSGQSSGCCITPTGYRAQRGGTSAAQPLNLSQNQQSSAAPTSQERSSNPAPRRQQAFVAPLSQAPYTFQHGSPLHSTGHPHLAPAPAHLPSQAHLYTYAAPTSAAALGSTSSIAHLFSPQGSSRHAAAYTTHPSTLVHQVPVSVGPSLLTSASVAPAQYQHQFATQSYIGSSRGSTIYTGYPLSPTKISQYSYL

Row | Structure (SMILES) | residual activity [%]
1 | Nc1nc(Nc2ccc(S(N)(=O)=O)cc2)nn1C(=O)c1c(F)cccc1F | 18
2 | CC(C)(C)n1nc(Cc2cccc3ccccc23)c2c(N)ncnc21 | 107
3 | CC(C)c1nn(-c2c(Cl)cccc2Cl)c2nc(Cc3ccc(OCCO)cc3)[nH]c(=O)c12 | 98
4 | O=C(c1ccccc1)c1ccc(N2CCOCC2)cc1O | 97
5 | O=c1cc(N2CCOCC2)oc2c1ccc1ccccc12 | 50
6 | O=C(O)/C=C/c1cc(Br)c(Br)c(Br)c1Br | 53
7 | O=C1NC(=O)c2c1c1c3ccccc3[nH]c1n1cncc21 | 58
8 | O=C1Nc2ccc(Cl)cc2/C1=C/c1cc(Cl)c(O)c(Cl)c1 | 88
9 | NC(=O)Nc1sc(-c2ccc(F)cc2)cc1C(N)=O | 87
10 | COc1ccc2c(c1)c(C1=C(c3c[nH]c4ccccc34)C(=O)NC1=O)cn2CCCN(C)C | 34
11 | Nc1ncnc2c1c(-c1ccc(Oc3ccccc3)cc1)cn2C1CCCC1 | 98
12 | CC(C)[C@H](CO)Nc1nc(Nc2cc(N)cc(Cl)c2)c2ncn(C(C)C)c2n1 | 60
13 | O=C(NC(NC(=S)Nc1ccc(F)c([N+](=O)[O-])c1)C(Cl)(Cl)Cl)C(c1ccccc1)c1ccccc1 (stereo not given) | 93
14 | CCCC(=O)Oc1ccc2[nH]c(C(=O)c3cc4ccccc4[nH]3)cc2c1 | 103
15 | O=C(CCCc1ccc(-c2ccccc2F)cc1)Nc1ccc(O)cc1 | 104
